From PubChem BioAssay (NCI)
This is part of a sample that, as a whole, favours compounds with a hit. Of some 83,000 tested, about 20% had one in any assay.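 Single-dose data. Exposure time 48 hours. Values below 10 considered active.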 Calls of active or inactive are those of the source.

What was measured:
Assay in all cases: NCI-60 one-dose screen, 48 h (100 = growth as untreated, 0 = no growth, -100 = all killed)
Details in all cases: 10 µM unless noted
SR leukemia = test system: SR leukemia
RPMI-8226 leukemia = test system: RPMI-8226 leukemia
OVCAR-8 ovarian = test system: OVCAR-8 ovarian
OVCAR-5 ovarian = test system: OVCAR-5 ovarian
OVCAR-4 ovarian = test system: OVCAR-4 ovarian
SK-OV-3 ovarian = test system: SK-OV-3 ovarian
IGROV1 ovarian = test system: IGROV1 ovarian
OVCAR-3 ovarian = test system: OVCAR-3 ovarian
HS 578T breast = test system: HS 578T breast
NCI/ADR-RES ovarian = test system: NCI/ADR-RES ovarian
T-47D breast = test system: T-47D breast
BT-549 breast = test system: BT-549 breast
MDA-MB-435 melanoma = test system: MDA-MB-435 melanoma
SW-620 colon = test system: SW-620 colon
MCF7 breast = test system: MCF7 breast
HCT-116 colon = test system: HCT-116 colon
HCC-2998 colon = test system: HCC-2998 colon
KM12 colon = test system: KM12 colon

Measured: growth

CC1CCC(C)N(C)C1 (stereo not drawn)
inactive: SR leukemia 88.1% | RPMI-8226 leukemia 89.7% | OVCAR-8 ovarian 105% | OVCAR-5 ovarian 106% | OVCAR-4 ovarian 107% | SK-OV-3 ovarian 102% | IGROV1 ovarian 106% | OVCAR-3 ovarian 112% | HS 578T breast 108% | NCI/ADR-RES ovarian 107% | T-47D breast 96.9% | BT-549 breast 87.6% | MDA-MB-435 melanoma 111% | SW-620 colon 113% | MCF7 breast 96.5% | HCT-116 colon 97.9% | HCC-2998 colon 85.2% | KM12 colon 110%

c1ccc(Nc2nc(Nc3ccccc3)nc(Nc3ccccc3)n2)cc1
inactive: SR leukemia 69.8% | RPMI-8226 leukemia 74.5% | OVCAR-8 ovarian 92.2% | OVCAR-5 ovarian 97.1% | OVCAR-4 ovarian 81.2% | SK-OV-3 ovarian 92.7% | IGROV1 ovarian 62.5% | OVCAR-3 ovarian 96.4% | HS 578T breast 107% | NCI/ADR-RES ovarian 77.9% | T-47D breast 71.9% | BT-549 breast 114% | MDA-MB-435 melanoma 89.7% | SW-620 colon 88.9% | MCF7 breast 65% | HCT-116 colon 82% | HCC-2998 colon 85.6% | KM12 colon 84.4%

CC(=O)Nc1scc[n+]1Cc1ccccc1
inactive: SR leukemia 76.6% | RPMI-8226 leukemia 92.2% | OVCAR-8 ovarian 99.3% | OVCAR-5 ovarian 110% | OVCAR-4 ovarian 108% | SK-OV-3 ovarian 99.5% | IGROV1 ovarian 109% | OVCAR-3 ovarian 114% | HS 578T breast 106% | NCI/ADR-RES ovarian 102% | T-47D breast 102% | BT-549 breast 103% | MDA-MB-435 melanoma 110% | SW-620 colon 105% | MCF7 breast 98.4% | HCT-116 colon 102% | HCC-2998 colon 103% | KM12 colon 105%

NC1=NC(SCc2ccccc2CCl)c2ncn(Cc3ccccc3CCl)c2N1 (stereo not drawn)
inactive: RPMI-8226 leukemia 76.7% | OVCAR-8 ovarian 22.8% | OVCAR-5 ovarian 110% | OVCAR-4 ovarian 42.9% | SK-OV-3 ovarian 89.7% | HS 578T breast 33.8% | NCI/ADR-RES ovarian 69% | T-47D breast 35.8% | BT-549 breast 56.4% | MDA-MB-435 melanoma 30.9% | MCF7 breast 25.2% | HCC-2998 colon 79.4% | KM12 colon 48.5%
active: SR leukemia 9.1% | IGROV1 ovarian -26.3% | OVCAR-3 ovarian 2.22% | SW-620 colon 2.06% | HCT-116 colon 7.53%

C=C1C(=O)O[C@H]2[C@H]1CC/C(Cn1cc(-c3cccc(Cl)c3)nn1)=C\CC[C@@]1(C)O[C@@H]21
active: SR leukemia -3.12% | RPMI-8226 leukemia -34% | OVCAR-8 ovarian -43.7% | OVCAR-5 ovarian -36.7% | OVCAR-4 ovarian -71.3% | IGROV1 ovarian -50.4% | OVCAR-3 ovarian -92.8% | HS 578T breast -0.629% | T-47D breast -43.7% | BT-549 breast -49.5% | MDA-MB-435 melanoma -78.6% | SW-620 colon -77.8% | MCF7 breast -46.8% | HCT-116 colon -84.8% | HCC-2998 colon -85.5%
inactive: SK-OV-3 ovarian 80.8% | NCI/ADR-RES ovarian 10.7% | KM12 colon 12.9%

O=C(CN1CCN(c2cc3c(cc2F)c(=O)c(C(=O)N/N=C/c2ccccc2O)cn3C2CC2)CC1)N/N=C\c1ccccc1O
inactive: SR leukemia 14.6% | RPMI-8226 leukemia 25.4% | OVCAR-8 ovarian 25.8% | OVCAR-5 ovarian 39% | OVCAR-4 ovarian 19.8% | SK-OV-3 ovarian 34.5% | IGROV1 ovarian 21.5% | OVCAR-3 ovarian 30.7% | HS 578T breast 57.4% | NCI/ADR-RES ovarian 23.6% | T-47D breast 17.9% | BT-549 breast 45.5% | MDA-MB-435 melanoma 17.6% | SW-620 colon 36.6% | MCF7 breast 10% | HCT-116 colon 15.6% | HCC-2998 colon 39.5% | KM12 colon 18.3%

S=C(S)NCCc1c[nH]c2ccccc12
inactive: SR leukemia 94.9% | RPMI-8226 leukemia 92.4% | OVCAR-8 ovarian 95.9% | OVCAR-5 ovarian 102% | OVCAR-4 ovarian 111% | SK-OV-3 ovarian 121% | IGROV1 ovarian 81.9% | OVCAR-3 ovarian 101% | HS 578T breast 99.5% | NCI/ADR-RES ovarian 101% | T-47D breast 88% | BT-549 breast 92.6% | MDA-MB-435 melanoma 103% | SW-620 colon 101% | MCF7 breast 94.4% | HCT-116 colon 96.1% | HCC-2998 colon 115% | KM12 colon 96.7%

COc1ccc(C2C(C#N)=C(N)Oc3c2ccc2ccccc32)cc1 (stereo not drawn)
inactive: SR leukemia 37.4% | RPMI-8226 leukemia 44.3% | OVCAR-8 ovarian 56.5% | OVCAR-5 ovarian 73.3% | OVCAR-4 ovarian 62.3% | SK-OV-3 ovarian 57.8% | IGROV1 ovarian 41% | OVCAR-3 ovarian 15.4% | HS 578T breast 47.1% | T-47D breast 31% | BT-549 breast 61% | SW-620 colon 19% | MCF7 breast 13.2% | HCT-116 colon 23.5% | HCC-2998 colon 74.4% | KM12 colon 29%
active: NCI/ADR-RES ovarian 5.02% | MDA-MB-435 melanoma -49.8%

COc1ccc(C(=O)NC(=O)Nc2cc3c(cc2F)/C(=C/c2[nH]c(C)c(CCC(=O)O)c2C)C(=O)N3)c(F)c1
active: RPMI-8226 leukemia -2.09% | OVCAR-8 ovarian 6.72%
inactive: SR leukemia 26.5% | OVCAR-5 ovarian 63.1% | OVCAR-4 ovarian 80.3% | SK-OV-3 ovarian 60.5% | IGROV1 ovarian 37.4% | OVCAR-3 ovarian 36.8% | HS 578T breast 16.3% | NCI/ADR-RES ovarian 83.9% | T-47D breast 47.8% | BT-549 breast 25.2% | MDA-MB-435 melanoma 36.8% | SW-620 colon 26.6% | MCF7 breast 41.7% | HCT-116 colon 37% | HCC-2998 colon 50.3% | KM12 colon 11.7%

O=C(Oc1ccccc1[N+](=O)[O-])C1CCCN1C(=O)OCc1ccccc1 (stereo not drawn)
inactive: SR leukemia 82.4% | RPMI-8226 leukemia 97.3% | OVCAR-8 ovarian 97.5% | OVCAR-5 ovarian 109% | OVCAR-4 ovarian 103% | SK-OV-3 ovarian 108% | IGROV1 ovarian 109% | OVCAR-3 ovarian 110% | HS 578T breast 112% | NCI/ADR-RES ovarian 92.7% | T-47D breast 110% | BT-549 breast 89.6% | MDA-MB-435 melanoma 104% | SW-620 colon 105% | MCF7 breast 95.6% | HCT-116 colon 87% | HCC-2998 colon 101% | KM12 colon 107%

Cc1ccc(-c2csc(NC(=O)CCCCl)n2)cc1
inactive: SR leukemia 84.4% | RPMI-8226 leukemia 82.7% | OVCAR-8 ovarian 106% | OVCAR-5 ovarian 94.6% | OVCAR-4 ovarian 90.7% | SK-OV-3 ovarian 105% | IGROV1 ovarian 95% | OVCAR-3 ovarian 101% | HS 578T breast 105% | NCI/ADR-RES ovarian 101% | T-47D breast 77.2% | BT-549 breast 98.1% | MDA-MB-435 melanoma 103% | SW-620 colon 107% | MCF7 breast 90.7% | HCT-116 colon 98.6% | HCC-2998 colon 103% | KM12 colon 95%

CCN(CC)CCOc1ccc(/C(=C(/C)c2ccccc2)c2ccc(OC(C)=O)cc2)cc1
inactive: SR leukemia 112% | RPMI-8226 leukemia 100% | OVCAR-8 ovarian 112% | OVCAR-5 ovarian 98.2% | OVCAR-4 ovarian 100% | SK-OV-3 ovarian 106% | IGROV1 ovarian 105% | OVCAR-3 ovarian 104% | HS 578T breast 95.2% | NCI/ADR-RES ovarian 101% | T-47D breast 60.2% | BT-549 breast 69.1% | MDA-MB-435 melanoma 94.8% | SW-620 colon 95.5% | MCF7 breast 41.7% | HCT-116 colon 79% | HCC-2998 colon 103% | KM12 colon 102%

C=C[C@@H]1C[C@@H]2Cc3cc(F)ccc3N1O2
inactive: SR leukemia 32% | RPMI-8226 leukemia 94.1% | OVCAR-8 ovarian 114% | OVCAR-5 ovarian 97% | OVCAR-4 ovarian 104% | SK-OV-3 ovarian 113% | IGROV1 ovarian 122% | OVCAR-3 ovarian 113% | HS 578T breast 106% | NCI/ADR-RES ovarian 102% | T-47D breast 111% | BT-549 breast 124% | MDA-MB-435 melanoma 98.7% | SW-620 colon 112% | MCF7 breast 100% | HCT-116 colon 112% | HCC-2998 colon 95.3% | KM12 colon 108%

C=C(C)[C@@H]1C[C@@H]2Cc3ccc(Cl)c(C)c3N1O2
inactive: SR leukemia 80.2% | RPMI-8226 leukemia 78.6% | OVCAR-8 ovarian 107% | OVCAR-5 ovarian 79.5% | OVCAR-4 ovarian 91.7% | SK-OV-3 ovarian 99.6% | IGROV1 ovarian 111% | OVCAR-3 ovarian 105% | HS 578T breast 97% | NCI/ADR-RES ovarian 94.2% | T-47D breast 89.1% | BT-549 breast 101% | MDA-MB-435 melanoma 94.4% | SW-620 colon 106% | MCF7 breast 107% | HCT-116 colon 95.9% | HCC-2998 colon 90.5% | KM12 colon 104%

COc1cc(NC(=O)SC2=NCCS2)cc(OC)c1
inactive: SR leukemia 93.9% | RPMI-8226 leukemia 63.2% | OVCAR-8 ovarian 98.7% | OVCAR-5 ovarian 97.7% | OVCAR-4 ovarian 98% | SK-OV-3 ovarian 98% | IGROV1 ovarian 139% | OVCAR-3 ovarian 113% | HS 578T breast 99.7% | NCI/ADR-RES ovarian 99% | T-47D breast 87.2% | BT-549 breast 95.4% | MDA-MB-435 melanoma 113% | SW-620 colon 95.8% | MCF7 breast 94.1% | HCT-116 colon 108% | HCC-2998 colon 114% | KM12 colon 106%

C=C1c2nc3ccccc3n2C=C(c2ccc(Cl)cc2)N1Cc1ccccc1
active: OVCAR-4 ovarian -8.06%
inactive: SR leukemia 23.7% | RPMI-8226 leukemia 35.3% | OVCAR-8 ovarian 75.6% | OVCAR-5 ovarian 99.9% | SK-OV-3 ovarian 83.4% | IGROV1 ovarian 106% | OVCAR-3 ovarian 92.2% | HS 578T breast 87% | NCI/ADR-RES ovarian 79.4% | T-47D breast 66% | BT-549 breast 142% | MDA-MB-435 melanoma 98.1% | SW-620 colon 86.9% | MCF7 breast 63% | HCT-116 colon 63% | HCC-2998 colon 89.2% | KM12 colon 86.9%
